{"source": "PubChem BioAssay AID449741", "about": "(Southern Research Specialized Biocontainment Screening …, 2010)", "note": "A number with no mark means an inactive call.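 Rule for the calls: active = inhibition above 30% at one or more tested concentrations in the dose response; inactive = inhibition below 30% at every tested concentration.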"}
{"assay": "PhoP-driven GFP expression inhibition, Typhimurium – GFP fluorescence, round 4, synthesized compounds, late-stage follow-up (AID 449741)", "conditions": "S. Typhimurium PhoP-regulated promoter-GFP fluorescence, 4 h; series mostly up to 150 µM; inhibition: at the top concentration", "units": {"inhibition": "%"}}
{"smiles": "FC(F)(F)c1ccc(NC(=S)NCc2ccc(Cl)cc2)cc1", "inhibition": -9.89}
{"smiles": "N#Cc1ccc(CN2CCCN(C(=O)Nc3ccc(Cl)cc3)C2)cc1", "inhibition": -21.8}
{"smiles": "S=C(NCc1ccc(Cl)cc1)NN1CCOCC1", "inhibition": 28.7}
{"smiles": "S=C(NCc1ccc(Cl)cc1)NC1CCOCC1", "inhibition": -13.7}
{"smiles": "O=C(Nc1ccc(Cl)cc1)N1CCCN(Cc2cccc(F)c2)C1", "inhibition": -5.94}
{"smiles": "CN1CCN(C(=S)NCc2ccc(Cl)cc2)CC1", "inhibition": -1.03}
{"smiles": "O=C(NC1CCCCC1)N1CCCN(Cc2ccccc2F)C1", "inhibition": -4.34}
{"smiles": "S=C(NCc1ccc(Cl)cc1)Nc1ccccn1", "inhibition": 24.6}
{"smiles": "S=C(NCc1ccccc1)NCc1ccc(Cl)cc1", "inhibition": -20.5}
{"smiles": "O=C(Nc1ccc(Cl)cc1)N1CCCN(Cc2cccc(Br)c2)C1", "inhibition": -26.9}
{"smiles": "O=C(Nc1ccc(Cl)cc1)N1CCN(Cc2ccccc2F)C1", "inhibition": -1.2}
{"smiles": "S=C(NCc1ccc(Cl)cc1)Nc1ccncn1", "inhibition": 29.9}
{"smiles": "FC(F)(F)c1ccccc1NC(=S)NCc1ccc(Cl)cc1", "inhibition": -11.8}
{"smiles": "COc1cccc(CNC(=S)Nc2ccncc2)c1", "inhibition": -30.7}
{"smiles": "S=C(NCc1ccc(Cl)cc1)Nc1ccccc1Br", "inhibition": 15.6}
{"smiles": "S=C(NCc1ccc(Cl)cc1)Nc1cccc(Br)c1", "inhibition": -24.5}
{"smiles": "S=C(NCc1ccc(Cl)cc1)Nc1ccc(I)cc1", "inhibition": 21}
{"smiles": "S=C(NCc1ccc(Cl)cc1)Nc1ccccc1I", "inhibition": 18.9}
{"smiles": "Cc1ccccc1NC(=O)N1CCCN(Cc2ccccc2F)C1", "inhibition": -9.77}
{"smiles": "S=C(NCc1ccc(Cl)cc1)NC1CCCCC1", "inhibition": 13.3}
